An excerpt weighted towards active compounds, which were near 4.1% of everything screened.
ssDAF12 agonist = activators of S. stercoralis DAF-12 nuclear receptor; HEK293 ssDAF-12/GRIP1 lit1-tk-luc reporter, luminescence; % of 3 µM dafachronic acid response; activation, % at 6.8 µM; hit rate 1% among 370,000; AID 652126;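 active = activation above the mean over all tested compounds plus 3 SD, cut at about 0.9% in these data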;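 note: 0% = DMSO-only wells and 100% = 3 µM delta7-dafachronic acid wells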
DAX1 inh-1 = inhibitors of DAX1 repression of SF-1 activated StAR promoter; HEK293T StAR-luciferase reporter, SF-1/DAX-1 repression relief; AID 652010; inhibition, % at 6.8 µM; hit rate 1.1% among 370,000;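 active = inhibition above the mean over all tested compounds plus 3 SD, cut at about 3.6% in these data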;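 note: 0% = DAX-1 cells with DMSO and 100% = cells lacking DAX-1 with DMSO; higher inhibition means more luminescence from relief of DAX-1 repression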
hcDAF-12 act = H. contortus DAF-12 activation, primary screen. HEK293 hcDAF-12 lit1-tk-luc reporter, luminescence; 0% DMSO, 100% Δ7-dafachronic acid. hit rate 1.4% among 370,000. activation, % at 6.8 µM;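 active = activation above the mean of all tested compounds plus 3 SD, cut at about 5.5% in these data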;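 note: 100% = response to 3 µM Δ7-dafachronic acid high control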
DAX1 inh-2 = inhibits human nuclear receptor DAX1. HEK293 Gal4-DAX1 luciferase reporter, luminescence. inhibition, % at 6.75 µM. hit rate 0.99% among 340,000. AID 504766;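 active = inhibition above the mean over all tested compounds plus 3 SD, cut at about 4.2% in these data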;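 note: 0% = DAX1-transfected cells with DMSO and 100% = empty-vector control cells with DMSO; inhibition shows as a rise in luminescence from relieved DAX1 repression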
Target sequence (P51843 207-470 limits assumed): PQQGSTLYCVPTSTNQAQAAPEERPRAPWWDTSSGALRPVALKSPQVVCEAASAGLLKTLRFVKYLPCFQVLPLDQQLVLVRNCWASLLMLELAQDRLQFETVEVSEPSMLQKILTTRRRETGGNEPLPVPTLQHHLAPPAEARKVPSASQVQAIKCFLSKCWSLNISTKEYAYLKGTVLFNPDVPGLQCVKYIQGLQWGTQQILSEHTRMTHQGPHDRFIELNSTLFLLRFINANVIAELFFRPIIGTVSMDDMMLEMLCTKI
hgDAF12 agonist = activates the H. glycines DAF-12 receptor ligand-binding domain; hit rate 1.8% among 370,000; AID 687014; HEK293 GAL4-hgDAF12 UAS-luciferase reporter, agonist luminescence; normalized to butyrate control; activation, % at 6.8 µM;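 active = activation above a cutoff set at the mean of all screened compounds plus 3 SD, cut at about 10% in these data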;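 note: 0% = DMSO wells and 100% = sodium butyrate wells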
* marks the source's active call; other numbers are inactive results; / = no result shown.

SMILES	ssDAF12 agonist	DAX1 inh-1	hcDAF-12 act	DAX1 inh-2	hgDAF12 agonist
CCC(=O)c1ccc(OC(=O)c2cnccn2)cc1	-1	0	1	5.0*	4
Cc1cc(NC(=O)c2ccoc2C)ccc1Br	0	3.7*	3	2	9
O=[N+]([O-])c1ccc(/C=N/Nc2nc3ccccc3o2)cc1	-1	0	1	0	3
C=CCNC(=O)c1ccc(Cl)cc1Cl	-1	-1	3	0	1
O=C(CN1C(=O)NC(Cc2ccccc2)C1=O)Nc1ccc(F)cc1 (stereo unspecified)	-1	0	-2	4.5*	0
CCOc1ccc(/C=C/C(=O)CCC(=O)O)cc1	-2	3	1	5.8*	3
COc1cc(OC)cc(C(=O)N=c2sc3ccccc3n2C)c1	0	2	2	1	11*
CCN(CC)c1ccc(C=NNc2ccc([N+](=O)[O-])cn2)cc1	-1	1	2	2	3
O=C(CCc1ccccc1)Nc1ccc(S(=O)(=O)Nc2nccs2)cc1	0	0	6.3*	-1	2
CSc1ccc(C=Nn2c(-c3cc(C)[nH]n3)n[nH]c2=S)cc1	-1	-1	-1	/	-1
COc1cccc(CC(=O)Nc2ncc(C)s2)c1	0	0	1	-1	2
O=P(c1ccccc1)(c1ccccc1)C1CCCO1 (stereo unspecified)	-1	1	0	4.3*	-2
O=C(/C=C/c1ccc2c(c1)OCCCO2)c1ccccc1O	0	2	2	3	11*
O=C(COc1ccccc1F)Nc1ccc2c(c1)CCC2	-1	3.7*	1	1	15*
Cc1cccc(-n2ncc3c(NCc4cccs4)ncnc32)c1	1.2*	2	1	0	9
Cc1cc(N2CCNC[C@H]2C)ccc1N1CCS(=O)(=O)CC1	-1	1	4	/	5
OCCCN1CCC2(CCC(c3ccccc3)CC2)C1 (stereo unspecified)	-2	0	2	/	2
O=C(NNC(=O)c1cc(Cl)nc2ccccc12)c1ccccc1F	1.1*	1	2	-2	-1
CCOc1ccc(C(=O)N/N=C/c2ccc(SC)cc2)cc1	-1	0	-2	0	3
Cn1c(CNC(=O)c2ccc(Cl)cc2)nnc1SCC(=O)NC1CCCC1	-1	0	0	6.5*	-1
COC[C@H]1CCCN1c1ccc2c(c1)O[C@@H]1CCN(C1)S2(=O)=O	-1	-1	-2	/	-2
CN(C)/N=C/c1c(O)ccc2ccccc12	-1	0	0	0	-2
CCc1ccc(CSc2nccn2-c2ccccc2)cc1	-1	0	-2	0	-2
Cn1c(Cn2c(=O)sc3ccccc32)nnc1SCC(=O)NC1CCCC1	0	0	1	5.2*	2
Cc1ccc2nc(NCc3ccccc3)[nH]c2c1	0	0	4	1	11*
SMILES	ssDAF12 agonist	DAX1 inh-1	hcDAF-12 act	DAX1 inh-2	hgDAF12 agonist
CN1C2=C(C(=O)CC(C)(C)C2)C(c2cccs2)C2=C1CC(C)(C)CC2=O	-1	-1	-2	5.3*	0
CCN1C(=O)[C@H]2[C@@H](c3ccc(-c4ccc(OC)cc4)cc3)N3CCC[C@@]3(C(=O)OC)[C@H]2C1=O	-1	0	-1	-1	0
COc1ccc(S(=O)(=O)N2CCC(C(=O)NCCC(=O)NCc3cccnc3)CC2)cc1	-1	0	0	0	-2
CCn1c(SCC(=O)Nc2ccc(N3CCOCC3)cc2)nnc1C1CC1	-1	-2	1	0	2
CCOC(=O)CC(=O)CSc1nc2ccc(OC)cc2cc1C	1.7*	1	0	0	3
O=C1OC(Cc2ccccn2)C(O)=C1C1=NCCCCN1 (stereo unspecified)	-1	2	4	5.3*	13*
CC(=O)Oc1ccc(/C(C)=N\N2CCN(Cc3ccc(Cl)cc3)CC2)cc1	-1	-1	0	0	-2
Nc1c2c(nc3ccccc13)CCCC2O (stereo unspecified)	-1	-1	-1	1	0
O=C(COc1cc(F)ccc1[N+](=O)[O-])Nc1ccc2c(c1)OCO2	-1	-1	0	0	2
S=c1[nH]nc(-c2ccn[nH]2)n1-c1ccccc1Cl	1.2*	0	2	1	4
Cc1cccc(NC(=O)CNC(=O)c2ccc(S(=O)(=O)NCc3ccco3)cc2)c1C	-1	0	1	-1	-2
CCOc1ccc2nc(/N=C/c3c(C)[nH]n(-c4ccccc4)c3=O)sc2c1	0.9*	2	2	4	4
COc1cccc(NC2=C(Cl)C(=O)OC2OC(=O)c2ccco2)c1 (stereo unspecified)	-2	0	-1	1	0
Cc1c[nH]c2cccc(-c3c(Cl)cccc3Cl)c12	0	-1	-1	/	0
C[C@@H]1CN(c2ccc(N3CCN(C(=O)OC(C)(C)C)C[C@H]3C)cc2C#N)CCN1Cc1ccccc1	-1	-1	-2	/	3
CCN(CC)CCNC(=O)/C(=C/c1cn(C)c2ccccc12)NC(=O)c1ccc(OC)c(OC)c1	0	0	1	5.2*	2
C#CCCC(=O)O[C@H]1CCC[C@@]2(C(=O)N(Cc3ccccc3)c3ccccc32)[C@H]1NC(=O)CCc1ccccc1	0	0	-3	/	-2
O=C(Nc1ccc(Cl)cc1)Nc1ccccn1	0	1	4	4	12*
CCCCC1(C)Nc2ccccc2-c2nc3ccccc3n21 (stereo unspecified)	0	2	3	3	11*
COC(=O)C1CN(Cc2cn(Cc3ccccc3)nn2)CCS(=O)(=O)N1Cc1ccc(OC)cc1 (stereo unspecified)	-1	-1	-3	/	6
Cc1cccc(/N=C/c2nc(-c3ccccc3Br)oc2O)n1	-1	0	2	-1	5
CC1Cc2ccccc2N1C(=O)COC(=O)CCc1nc2ccccc2c(=O)[nH]1 (stereo unspecified)	-1	0	-1	-1	3
COC(=O)[C@]12CCCCC=C1N(Cc1ccc3c(c1)OCO3)C(=O)[C@H](CC(=O)NCC1CCCCC1)C2	-1	4.1*	0	/	3
O=C(Nc1ccc(Br)cc1F)c1ccc2c(c1)OCCO2	1	3	4	-1	11*
CCSc1nc(-c2ccccc2)c(C#N)c(=O)[nH]1	-1	1	-1	-1	0
O=C(COC(=O)c1ccc2c(c1)OCCO2)Nc1ccc(F)cc1F	-1	0	-1	0	-1
NC(=O)C1CCN(C(=O)c2ccc3nc(N4CCCCC4)sc3c2)CC1	0	1	1	5.2*	7
Nc1ccc(N=Nc2ccccc2)cc1[N+](=O)[O-]	3.0*	2	5.6*	2	12*

Screens as filed in PubChem.
